The campaign covered roughly 310,000 compounds. About 14,000 (4.5%) showed an effect of 50% or more. The effect is printed as a negative number. The sample holds strong results, similar compounds and a random draw of the others, so the mix is not that of the screen.
Target: human ether-à-go-go-related gene (hERG) potassium channel (human, UniProt Q12809)
Experiment: primary screen, population patch clamp on CHO cells stably expressing hERG; higher = less effect of the substance
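Note: peak tail current of the secondary pulse compared with the same well before compound.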

Sequence of human ether-à-go-go-related gene (hERG) potassium channel (Q12809 whole entry, looked up): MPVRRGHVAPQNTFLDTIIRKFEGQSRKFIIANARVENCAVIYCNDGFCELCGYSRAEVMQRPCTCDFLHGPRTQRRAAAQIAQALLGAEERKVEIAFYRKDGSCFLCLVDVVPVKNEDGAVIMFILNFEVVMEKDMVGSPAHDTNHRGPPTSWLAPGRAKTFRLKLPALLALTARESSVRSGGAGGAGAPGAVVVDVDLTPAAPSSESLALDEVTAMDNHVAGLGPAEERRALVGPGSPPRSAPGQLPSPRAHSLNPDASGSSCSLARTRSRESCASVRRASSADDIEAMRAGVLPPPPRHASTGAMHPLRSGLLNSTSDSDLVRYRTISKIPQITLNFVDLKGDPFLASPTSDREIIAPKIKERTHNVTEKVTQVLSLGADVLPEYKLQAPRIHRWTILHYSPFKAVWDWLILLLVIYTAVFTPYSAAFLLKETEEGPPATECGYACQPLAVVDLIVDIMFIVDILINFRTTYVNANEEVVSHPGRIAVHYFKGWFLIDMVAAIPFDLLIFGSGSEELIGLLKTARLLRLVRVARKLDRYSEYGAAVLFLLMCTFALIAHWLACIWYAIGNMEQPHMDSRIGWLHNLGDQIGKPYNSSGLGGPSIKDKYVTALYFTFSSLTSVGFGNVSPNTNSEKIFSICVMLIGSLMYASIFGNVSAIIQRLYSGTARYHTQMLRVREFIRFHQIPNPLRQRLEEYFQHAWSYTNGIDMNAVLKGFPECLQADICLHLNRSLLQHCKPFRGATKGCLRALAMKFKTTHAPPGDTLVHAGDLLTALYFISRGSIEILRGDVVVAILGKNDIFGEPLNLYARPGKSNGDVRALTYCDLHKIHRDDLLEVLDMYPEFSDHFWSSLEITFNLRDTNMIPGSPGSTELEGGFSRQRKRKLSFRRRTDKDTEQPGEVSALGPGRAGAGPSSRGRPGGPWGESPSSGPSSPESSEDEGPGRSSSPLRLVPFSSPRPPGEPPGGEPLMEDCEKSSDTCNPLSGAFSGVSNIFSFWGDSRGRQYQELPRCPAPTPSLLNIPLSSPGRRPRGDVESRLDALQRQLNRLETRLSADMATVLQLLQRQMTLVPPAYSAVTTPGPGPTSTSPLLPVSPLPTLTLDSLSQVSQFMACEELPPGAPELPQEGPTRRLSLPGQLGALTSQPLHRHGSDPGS

SMILES | hERG current change (%, negative = inhibition) at 10uM [%]
O=C(CNC(=O)c1cccc(F)c1)OCc1cc(=O)n2cc(Br)ccc2n1 | -9.66
COc1ccccc1C1=NCc2nnc(C)n2-c2ccc(Cl)cc21 | 3.01
OCCC1CN(Cc2cccn2-c2nccs2)CCN1CCc1ccccc1 (stereo not drawn) | -73.6
S=C(NCc1ccccc1)N1CCN(C2CCCCC2)CC1 | -62.6
Cc1ccc(SCCC(=O)NCc2ccco2)cc1 | -3.96
O=C(N/C(=C\c1ccc(Br)cc1)C(=O)N1CCOCC1)c1ccco1 | -41
Cc1c(-c2cccc(Cl)c2)nc2ccccc2c1C(=O)N1CCC2(CC1)OCCO2 | -47.4
COc1ccc(-c2cn[nH]c2-c2ccc(OCC(=O)NN)cc2O)cc1OC | 18.3
O=C(COC(=O)C1=COCCO1)Nc1cccc(S(=O)(=O)N2CCOCC2)c1 | 10.8
CCOC(=O)C1C(=O)OC2(CCOC(C)(C)C2)C1C(=O)OCC (stereo not drawn) | 5.89
Cc1ccc2c(CN3CCN(S(=O)(=O)c4ccccc4C(F)(F)F)CC3)cc(=O)oc2c1C | -5.49
O=C(NCc1cccnc1)C1CCCN(S(=O)(=O)c2ccc(Br)cc2)C1 (stereo not drawn) | -41.6
CCOC(=O)C1CCCN(C(=O)/C=C/c2cccc([N+](=O)[O-])c2)C1 (stereo not drawn) | -41.8
COc1ccc(N2C(=O)CSCC2=O)cc1OC | 8.4
Cc1cc(Cl)c(S(=O)(=O)N2CCN(c3ccccn3)CC2)cc1OCC(=O)NC1CCCCC1 | -56.9
O=C1CC(N2CCN(c3ccccn3)CC2)C(=O)N1c1ccc(F)cc1 (stereo not drawn) | 14.7
Cc1n[nH]c(=O)c2c(NC(=O)CSc3nc4ccccc4c(=O)n3-c3ccc(OC(F)F)cc3)oc(C)c12 | -59.2
CCCCOC(=O)c1nc(Cl)c(Cl)c(N)c1Cl | -0.0656
CCCCN(CCCC)CCNC(=O)c1cn(CC)c2ccc(S(=O)(=O)N3CCCC3)cc2c1=O | -65.7
CCCCOc1ccc(N2CC(C(=O)NCc3ccco3)CC2=O)cc1 (stereo not drawn) | -14.5
Cc1[nH]n(-c2ccccc2)c(=O)c1C=NCCc1ccccc1 | -12.7
CC(C)N(C(=O)CSc1ccc(S(=O)(=O)N2CCCCC2)cn1)C(C)C | -15.7
CN1CCN(C(=O)c2ccccc2-c2nc(-c3ccc(Cl)cc3)no2)CC1 | -65.6
COc1ccc(N2CCN(S(=O)(=O)c3c(C)noc3/C=C/N(C)C)CC2)cc1 | -0.914
C=CCn1c(SCc2ccc([N+](=O)[O-])cc2)nnc1C(C)NC(=O)c1ccccc1 (stereo not drawn) | -54.5
Cc1cc(C)c2c(c1)c(C)cc1nnc(SCC(=O)NCc3ccco3)n12 | -8.05
COc1ccc(NC(=O)CSc2nc3c([nH]c4ccccc43)c(=O)n2C)cc1 | 0.41

SMILES | hERG current change (%, negative = inhibition) at 10uM [%]
CCOC(=O)N1CCN(c2ncnc3c2[nH]c2ccc(OC)cc23)CC1 | -44.1
CC(C)Cc1ccc(CN2CCCC(NC(=O)CCCN3CCCC3=O)C2)cc1 (stereo not drawn) | -25.8
O=C(c1ccc2c(c1)OCCO2)N1CCN(c2ccc([N+](=O)[O-])cc2)CC1 | -47.1
O=S(=O)(NCC(c1cccnc1)N1CCN(c2ccccc2)CC1)c1cc(F)ccc1F (stereo not drawn) | -62.8
N#Cc1ccccc1Sc1ccccc1C(=O)NCC(c1ccco1)N1CCCCC1 (stereo not drawn) | -19
CCC(C)NC(=O)CSc1nc2ccccc2c(=O)n1-c1c(C)n(C)n(-c2ccccc2)c1=O (stereo not drawn) | 1.66
Cl.NS(=O)(=O)c1ccc(CCNC/C=C/c2ccccc2)cc1 | -48.7
Cc1nc([N+](=O)[O-])c(N2CCN(Cc3ccccc3)CC2)n1Cc1ccccc1 | -64.3
O=C(CS(=O)(=O)c1c[nH]c2ccccc12)NC1CCCCC1 | -8.19
CSCCC(NC(=O)c1ccc(Cl)cc1)C(=O)OCC(=O)NCc1ccco1 (stereo not drawn) | -23.8
Cc1ccc(-c2nc(CN(C)C)cc(CN(C)C)c2O)cc1.Cl | -14.6
CN(C)CC1CCCCC1OC(=O)/C=C/c1ccccc1.Cl (stereo not drawn) | -33.2
Clc1ccc(-c2nc(Cc3ccccc3)no2)cc1 | 11.9
Cc1ccc(NS(=O)(=O)c2ccc(-c3ccc(=O)[nH]n3)o2)cc1N(C)C | 1.5
O=C(NCCc1ccccc1)C(=O)NCC1CCCN1S(=O)(=O)c1ccccc1 (stereo not drawn) | -41.9
O=[N+]([O-])c1ccc(-c2ccc(/C=N/O)o2)cc1 | 8.69
CC(=O)N=c1scc(-c2ccccc2)n1-c1cccc(O)c1 | 7.32
c1ccc(-c2csc(-c3ccc(-c4csnn4)cc3)n2)cc1 | 17.6
CCN1CCN(c2cc(C)c3cc(NC(=O)c4cc(OC)cc(OC)c4)ccc3n2)CC1 | -35.6
Cl.Oc1ccccc1Nc1nc(NCC2CCCO2)c2ccccc2n1 (stereo not drawn) | -67.5
CC(C)(C)/C=N/NC(=O)CNC(=O)c1ccc2c(c1)OCCO2 | 15.6
COC(=O)c1ccc(NC(=O)C[n+]2ccccc2)cc1.[Cl-] | 11.9
COCCCNC(=O)c1cccn2c(=O)c3cc4ccccc4cc3nc12 | -42.2
C[C@H](NS(=O)(=O)c1ccc2c(c1)OCCCO2)C(=O)N1CCN(Cc2ccc(C#N)cc2)CC1 | -61.1
COc1ccc(CCC(=O)Nc2nc3ccccc3[nH]2)cc1 | 14.3
Cc1ccc(C(=O)n2cnnc2N)cc1C | -0.0756
CNC(=S)N(CCO)Cc1cc2cc3c(cc2[nH]c1=O)OCO3 | 24
